These results are taken from the supplement of paper PMC11732987, “Enantioselective OTUD7B fragment discovery through chemoproteomics screening and high-throughput optimisation” (Communications Chemistry, 2025).

A number with no mark means an inactive call.

Assay in all cases: log2 ratio of Biotin-Ahx-Ub-VS probe labelling (fragment/DMSO); higher = less target engagement (more negative = stronger competition), active = hit call of the paper (q ≤ 0.05, log2 ratio ≤ -1)
Common to all, as to conditions: compound concentration: 200 uM; treatment time: 3 h

One assay deals with T1, ALG13 (UniProt Q9NP73).
T1 sequence (whole entry): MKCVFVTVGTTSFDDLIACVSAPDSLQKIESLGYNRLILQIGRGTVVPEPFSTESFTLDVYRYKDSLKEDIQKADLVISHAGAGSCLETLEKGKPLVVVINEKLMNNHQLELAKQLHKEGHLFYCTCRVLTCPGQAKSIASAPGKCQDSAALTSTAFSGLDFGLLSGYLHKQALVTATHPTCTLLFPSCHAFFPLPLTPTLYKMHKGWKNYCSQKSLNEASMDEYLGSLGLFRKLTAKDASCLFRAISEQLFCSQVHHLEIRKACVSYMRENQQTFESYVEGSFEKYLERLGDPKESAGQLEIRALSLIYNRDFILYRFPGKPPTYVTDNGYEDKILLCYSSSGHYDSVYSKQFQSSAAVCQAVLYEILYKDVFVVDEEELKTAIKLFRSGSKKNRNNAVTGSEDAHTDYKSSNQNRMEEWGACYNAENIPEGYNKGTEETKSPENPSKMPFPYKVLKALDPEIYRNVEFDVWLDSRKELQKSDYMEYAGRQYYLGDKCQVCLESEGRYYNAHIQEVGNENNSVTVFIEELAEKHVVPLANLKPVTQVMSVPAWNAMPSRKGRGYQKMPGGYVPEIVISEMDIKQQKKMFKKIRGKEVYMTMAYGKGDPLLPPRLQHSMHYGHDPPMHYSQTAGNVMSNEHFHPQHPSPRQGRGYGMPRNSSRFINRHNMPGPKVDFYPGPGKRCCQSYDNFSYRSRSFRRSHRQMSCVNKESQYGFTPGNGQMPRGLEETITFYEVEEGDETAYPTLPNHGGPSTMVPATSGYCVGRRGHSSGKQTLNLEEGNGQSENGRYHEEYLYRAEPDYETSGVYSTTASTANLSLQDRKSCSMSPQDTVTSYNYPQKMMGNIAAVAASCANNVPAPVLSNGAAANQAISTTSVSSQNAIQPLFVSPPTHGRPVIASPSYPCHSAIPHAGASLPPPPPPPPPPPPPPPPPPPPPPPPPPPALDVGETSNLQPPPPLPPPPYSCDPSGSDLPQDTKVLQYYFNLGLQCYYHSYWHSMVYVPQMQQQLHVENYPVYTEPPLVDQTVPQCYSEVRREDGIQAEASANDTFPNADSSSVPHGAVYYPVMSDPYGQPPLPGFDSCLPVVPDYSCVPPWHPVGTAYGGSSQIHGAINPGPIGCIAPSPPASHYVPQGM
Summed up: (§1)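 Fragment (200 µM) or vehicle was incubated for 3 h with triplicate HEK293T lysate samples of 495 µg, which were then treated with Biotin-Ahx-Ub-VS at 0.5 µM final for 1 h. Labelled DUBs were enriched on NeutrAvidin, digested with LysC and trypsin, and analysed by diaPASEF LC-MS/MS. Values are average log2 fragment/vehicle ratios from an unpaired t-test on global-median-normalised Spectronaut label-free quantities, using proteins with ≥2 unique peptides.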

The next assay deals with ATXN3 (UniProt P54252). In short, it runs like this:
as §1

The target in another assay is T2, BAP1 (UniProt Q92560).
T2 sequence (whole entry): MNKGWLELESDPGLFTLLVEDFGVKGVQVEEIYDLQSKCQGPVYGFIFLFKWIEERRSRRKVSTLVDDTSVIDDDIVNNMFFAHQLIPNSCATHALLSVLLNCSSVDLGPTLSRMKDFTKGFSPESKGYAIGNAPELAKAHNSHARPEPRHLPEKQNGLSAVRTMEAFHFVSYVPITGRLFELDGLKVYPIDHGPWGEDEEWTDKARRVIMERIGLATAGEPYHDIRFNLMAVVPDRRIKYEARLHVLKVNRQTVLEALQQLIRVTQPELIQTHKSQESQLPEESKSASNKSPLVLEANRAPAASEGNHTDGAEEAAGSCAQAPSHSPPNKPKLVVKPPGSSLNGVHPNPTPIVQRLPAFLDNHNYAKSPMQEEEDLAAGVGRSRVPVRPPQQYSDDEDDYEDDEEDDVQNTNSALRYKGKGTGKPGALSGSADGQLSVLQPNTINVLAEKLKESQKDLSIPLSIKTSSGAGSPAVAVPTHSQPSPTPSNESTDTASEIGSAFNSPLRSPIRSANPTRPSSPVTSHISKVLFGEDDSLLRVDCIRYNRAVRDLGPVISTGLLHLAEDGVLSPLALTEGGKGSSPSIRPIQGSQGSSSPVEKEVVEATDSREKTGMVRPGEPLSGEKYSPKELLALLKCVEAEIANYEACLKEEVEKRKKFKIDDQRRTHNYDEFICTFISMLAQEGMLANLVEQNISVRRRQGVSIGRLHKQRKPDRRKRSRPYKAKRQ
Summed up: as §1

The next assay concerns the target EIF3F (UniProt O00303). In short, it runs like this: as §1
Another assay has as its target EIF3H (UniProt O15372). In short, it runs like this:
as §1

The target of another assay is T3, FAM105A (UniProt Q9NUU6).
T3 sequence (whole entry): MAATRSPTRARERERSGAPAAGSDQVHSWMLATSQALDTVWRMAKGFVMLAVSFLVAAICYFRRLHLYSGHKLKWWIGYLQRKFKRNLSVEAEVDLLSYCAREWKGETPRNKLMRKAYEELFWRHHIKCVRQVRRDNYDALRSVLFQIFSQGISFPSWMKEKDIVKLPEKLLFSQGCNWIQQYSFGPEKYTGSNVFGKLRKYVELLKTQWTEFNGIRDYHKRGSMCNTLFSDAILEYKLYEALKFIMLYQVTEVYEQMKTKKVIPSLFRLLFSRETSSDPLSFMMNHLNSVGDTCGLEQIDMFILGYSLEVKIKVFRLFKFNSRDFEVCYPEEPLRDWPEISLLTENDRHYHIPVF
In short, it runs like this:
as §1

A further assay concerns the target OTUB1 (UniProt Q96FW1). In short, it runs like this: as §1
The target of another assay is T4, OTUD4 (UniProt Q01804).
T4 sequence (whole entry): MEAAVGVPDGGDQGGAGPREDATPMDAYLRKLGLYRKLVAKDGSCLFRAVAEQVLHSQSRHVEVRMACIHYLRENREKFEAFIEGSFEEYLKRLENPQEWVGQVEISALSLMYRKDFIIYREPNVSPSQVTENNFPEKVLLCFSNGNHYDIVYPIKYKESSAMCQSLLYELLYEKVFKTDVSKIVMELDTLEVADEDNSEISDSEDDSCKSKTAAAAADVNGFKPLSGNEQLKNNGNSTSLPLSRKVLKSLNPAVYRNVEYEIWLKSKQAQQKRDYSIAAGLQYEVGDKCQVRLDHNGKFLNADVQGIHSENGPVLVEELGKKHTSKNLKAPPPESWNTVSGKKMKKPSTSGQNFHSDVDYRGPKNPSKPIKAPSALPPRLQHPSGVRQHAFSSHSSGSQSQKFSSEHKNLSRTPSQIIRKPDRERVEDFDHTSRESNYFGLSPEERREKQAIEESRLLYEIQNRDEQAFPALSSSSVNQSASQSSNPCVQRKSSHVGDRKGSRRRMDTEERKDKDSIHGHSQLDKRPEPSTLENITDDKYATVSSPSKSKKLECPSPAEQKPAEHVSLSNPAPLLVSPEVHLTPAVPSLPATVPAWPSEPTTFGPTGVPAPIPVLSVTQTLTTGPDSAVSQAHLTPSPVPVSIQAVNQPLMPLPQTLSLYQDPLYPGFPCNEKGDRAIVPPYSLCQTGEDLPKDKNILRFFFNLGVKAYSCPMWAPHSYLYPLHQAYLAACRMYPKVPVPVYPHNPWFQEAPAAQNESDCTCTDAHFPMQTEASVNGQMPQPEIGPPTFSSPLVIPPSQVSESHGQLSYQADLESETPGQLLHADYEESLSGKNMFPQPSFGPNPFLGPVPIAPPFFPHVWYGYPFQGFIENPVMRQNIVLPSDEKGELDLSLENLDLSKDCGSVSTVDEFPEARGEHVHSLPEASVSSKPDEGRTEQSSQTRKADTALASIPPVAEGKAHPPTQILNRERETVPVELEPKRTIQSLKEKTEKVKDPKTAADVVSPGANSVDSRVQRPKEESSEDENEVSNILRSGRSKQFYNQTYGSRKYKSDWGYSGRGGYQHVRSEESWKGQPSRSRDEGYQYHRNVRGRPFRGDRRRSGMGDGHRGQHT
In short, it runs like this:
as §1

In a further assay the target is T5, OTUD5 (UniProt Q96G74).
T5 sequence (whole entry): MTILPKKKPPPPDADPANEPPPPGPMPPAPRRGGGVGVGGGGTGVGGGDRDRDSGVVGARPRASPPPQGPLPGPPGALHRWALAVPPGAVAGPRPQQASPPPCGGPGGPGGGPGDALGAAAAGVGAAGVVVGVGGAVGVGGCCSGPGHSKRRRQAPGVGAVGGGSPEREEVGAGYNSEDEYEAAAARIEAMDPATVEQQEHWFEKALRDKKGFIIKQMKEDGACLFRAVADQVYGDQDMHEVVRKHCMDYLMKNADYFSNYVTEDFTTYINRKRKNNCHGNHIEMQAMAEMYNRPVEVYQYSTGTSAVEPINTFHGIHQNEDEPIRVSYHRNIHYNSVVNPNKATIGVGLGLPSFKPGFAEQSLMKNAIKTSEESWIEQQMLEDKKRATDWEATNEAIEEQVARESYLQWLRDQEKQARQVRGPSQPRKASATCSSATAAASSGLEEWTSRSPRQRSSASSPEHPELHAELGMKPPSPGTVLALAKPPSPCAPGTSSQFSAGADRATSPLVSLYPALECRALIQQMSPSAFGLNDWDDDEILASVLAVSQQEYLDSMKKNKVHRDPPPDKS
Summed up: as §1

Sequence of EIF3H (O15372 whole entry): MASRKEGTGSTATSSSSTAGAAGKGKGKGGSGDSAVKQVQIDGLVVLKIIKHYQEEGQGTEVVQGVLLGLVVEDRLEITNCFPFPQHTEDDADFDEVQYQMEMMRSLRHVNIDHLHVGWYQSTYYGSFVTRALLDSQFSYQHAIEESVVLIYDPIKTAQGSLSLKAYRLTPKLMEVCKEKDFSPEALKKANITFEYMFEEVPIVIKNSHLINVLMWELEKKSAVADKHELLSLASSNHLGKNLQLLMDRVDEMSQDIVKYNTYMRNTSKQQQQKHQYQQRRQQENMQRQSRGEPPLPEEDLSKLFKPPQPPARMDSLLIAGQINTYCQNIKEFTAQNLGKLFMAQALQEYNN
Sequence of EIF3F (O00303 whole entry): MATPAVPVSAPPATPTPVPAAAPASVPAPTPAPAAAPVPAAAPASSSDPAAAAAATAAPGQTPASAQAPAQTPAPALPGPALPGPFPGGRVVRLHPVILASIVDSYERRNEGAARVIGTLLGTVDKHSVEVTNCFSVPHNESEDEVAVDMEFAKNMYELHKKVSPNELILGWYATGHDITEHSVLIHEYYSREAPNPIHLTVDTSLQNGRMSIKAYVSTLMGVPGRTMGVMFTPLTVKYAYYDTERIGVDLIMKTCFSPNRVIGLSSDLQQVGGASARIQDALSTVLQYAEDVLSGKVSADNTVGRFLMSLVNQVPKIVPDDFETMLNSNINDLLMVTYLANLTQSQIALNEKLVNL
Sequence of OTUB1 (Q96FW1 whole entry): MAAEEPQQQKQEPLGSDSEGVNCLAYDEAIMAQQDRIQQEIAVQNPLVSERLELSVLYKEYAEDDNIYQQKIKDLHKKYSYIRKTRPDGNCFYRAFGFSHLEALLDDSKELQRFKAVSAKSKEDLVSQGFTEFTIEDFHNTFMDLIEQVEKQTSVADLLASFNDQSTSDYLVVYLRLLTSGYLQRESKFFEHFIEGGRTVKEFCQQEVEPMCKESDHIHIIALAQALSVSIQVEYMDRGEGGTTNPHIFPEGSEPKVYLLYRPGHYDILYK
Sequence of ATXN3 (P54252 whole entry): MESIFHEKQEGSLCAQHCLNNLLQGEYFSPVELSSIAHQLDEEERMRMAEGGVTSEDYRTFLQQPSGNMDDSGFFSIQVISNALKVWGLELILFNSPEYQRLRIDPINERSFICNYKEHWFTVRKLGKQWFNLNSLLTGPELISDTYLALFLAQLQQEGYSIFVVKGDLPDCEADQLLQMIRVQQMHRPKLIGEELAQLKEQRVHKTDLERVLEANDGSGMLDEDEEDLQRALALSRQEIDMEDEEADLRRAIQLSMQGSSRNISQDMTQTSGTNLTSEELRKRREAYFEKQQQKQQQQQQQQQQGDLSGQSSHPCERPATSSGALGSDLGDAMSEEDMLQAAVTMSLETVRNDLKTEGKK

Take `COc1ccc(Cl)cc1NC(=O)CCl`: the “log2 ratio of Biotin-Ahx-Ub-VS probe labelling” value in the assay with ALG13 is 0.166; with ATXN3, -0.592; in the assay with BAP1, -1.61 (active); with EIF3F it was -0.594; in the assay with EIF3H it was 0.0551; in the assay with FAM105A it was -0.287. For the same molecule, the figures for the “log2 ratio of Biotin-Ahx-Ub-VS probe labelling” value with OTUB1, with OTUD4 and in the assay with OTUD5 were -0.497, -0.484 and -0.638, respectively.
